From the supplement of paper PMC12024529

tested on: HEK293 WT BDD-FVIII-Gluc; assay: secreted FVIII-Gluc luciferase Z-score vs DMSO control; higher = more FVIII-Gluc secretion; settings: 5 µM
Method: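 Natural plant-compound library (480 compounds, ST catalogue IDs) screened on HEK293 cells stably expressing WT BDD-FVIII-Gaussia luciferase fusion at 5 µM. Secreted Gluc activity in the medium is given as a Z-score relative to DMSO controls.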

Compound	secreted FVIII-Gluc luciferase Z-score
COc1cc2c(cc1O)C[C@H]1c3c(cc(OC)c(O)c3-2)CCN1C	0.61
CN1CC[C@@]2(C)c3cc(O)ccc3N(C)[C@@H]12	-0.624
CCC12CCCN3CCC4(c5ccc(OC)c(O)c5N(C(C)=O)C4CC1)C32 (stereo not given)	0.655
CCCCCC[C@H]1C(=O)O[C@H](C)[C@H](NC(=O)c2cccc(NC=O)c2O)C(=O)O[C@@H](C)[C@@H]1OC(=O)CC(C)C	-3.29
C[C@]12CC[C@H](O)C[C@@H]1CC[C@@H]1[C@@H]2CC[C@]2(C)C(=O)CC[C@@H]12	0.049
CCN1C[C@]2(C)CC[C@H](O)[C@@]34C5C[C@@H]6[C@@H](OC)C[C@@](O)(C5[C@H]6O)[C@@H](CC23)C14 (stereo not given in full)	0.562
CC1=CC(=O)C2=C(C)C[C@H](O)[C@H]3[C@H](C)C(=O)O[C@@H]3C12 (stereo not given in full)	-0.726
CC(=O)N1C[C@@H]2C[C@H](C1)c1cccc(=O)n1C2	-0.118
CN1[C@@H]2CC[C@H]1CC(OC(=O)C(CO)c1ccccc1)C2 (stereo not given in full)	-0.395
COc1ccc2c(c1O)-c1c(OC)c(OC)cc3c1[C@H](C2)N(C)CC3	0.32
COc1ccc2c(c1OC)C(=O)O[C@H]2[C@@H]1c2cc3c(cc2CCN1C)OCO3	0.0229
C[C@]12CC[C@H](O)CC1=CC[C@@H]1[C@@H]2CC[C@]2(C)C(=O)CC[C@@H]12	1.29
C[C@H]1CCC/C=C/C2C[C@H](O)C[C@H]2[C@H](O)/C=C/C(=O)O1 (stereo not given in full)	-4.99
C=C[C@H]1CN2CCC1C[C@@H]2C(O)c1ccnc2ccccc12 (stereo not given in full)	0.484
CC1=NCCc2c1[nH]c1cc(O)ccc21	-0.262
CC[C@@H](CO)NC(=O)[C@@H]1C=C2c3cccc4[nH]cc(c34)C[C@H]2N(C)C1	0.791
C[C@]1(C(=O)O)CCC[C@]2(C)c3cc(O)ccc3CC[C@@H]12	-1.23
COc1cc2c(c(OC)c1OC)-c1ccc(O)c(=O)cc1[C@@H](NC(C)=O)CC2	0.222
CN(C)Cc1c[nH]c2ccccc12	0.161
CC1CC[C@@]2(NC1)O[C@H]1C[C@H]3[C@@H]4CC=C5C[C@@H](O)CC[C@]5(C)[C@H]4CC[C@]3(C)[C@H]1[C@@H]2C (stereo not given in full)	-1.02

Compound	secreted FVIII-Gluc luciferase Z-score
C=C[C@H]1CN2CCC1CC2c1[nH]c2ccccc2c1CCO (stereo not given in full)	0.502
CCC1CN2CCC1CC2C(O)c1ccnc2ccccc12 (stereo not given)	0.33
CC(=O)c1c(O)c(C)c(O)c(Cc2c(O)c3c(c(C(=O)/C=C/c4ccccc4)c2O)OC(C)(C)C=C3)c1O	-1.16
C[N+]1=Cc2cc3c(cc2CC1)OCO3	0.204
COc1cccc2c1cc([N+](=O)[O-])c1c(C(=O)O)cc3c(c12)OCO3	0.158
COc1ccc2c(c1OC)CN1CCc3cc4c(cc3C1C2)OCO4 (stereo not given)	0.658
C[C@@H]1C[C@@H]([C@H](O)CC2CC(=O)NC(=O)C2)C(=O)[C@@H](C)C1	-7.2
O=c1cccc2n1CC1CC2CN2CCCC[C@H]12 (stereo not given in full)	0.225
CC(C)C[C@H]1C(=O)N2CCC[C@H]2[C@]2(O)O[C@](NC(=O)[C@@H]3C=C4c5cccc6[nH]cc(c56)C[C@H]4N(C)C3)(C(C)C)C(=O)N12	0.241
c1cc2c(cc1C1OCC3C(c4ccc5c(c4)OCO5)OCC13)OCO2 (stereo not given)	-0.0258
C[C@H]1C(=O)O[C@H]2CCN3CC=C(COC(=O)[C@](C)(O)[C@@]1(C)O)C23 (stereo not given in full)	0.0827
CC(C)[C@@]1(NC(=O)[C@@H]2C[C@@H]3c4cccc5[nH]cc(c45)C[C@H]3N(C)C2)O[C@@]2(O)[C@@H]3CCCN3C(=O)[C@H](Cc3ccccc3)N2C1=O	-0.176
C=C[C@H]1CN2CCC1C[C@@H]2[C@@H](O)c1ccnc2ccccc12 (stereo not given in full)	-0.283
CC1CCC2C(C)C(=O)OC3OC4(C)CCC1C32OO4 (stereo not given)	-0.111
CO[C@]12C[C@@H](COC(=O)c3cncc(Br)c3)CN(C)[C@@H]1Cc1cn(C)c3cccc2c13	0.94
O=C1C[C@@H]2OCC=C3CN4CC[C@]56c7ccccc7N1[C@H]5[C@H]2[C@H]3C[C@H]46	-0.432
COc1cc2c(cc1O)CC1c3c(cc(O)c(OC)c3-2)CCN1C (stereo not given)	-0.91
COc1cc2c(cc1O)CCNC2C (stereo not given)	0.0191
COc1cc([C@@H]2c3cc4c(cc3[C@H](O)[C@H]3COC(=O)[C@H]23)OCO4)cc(OC)c1OC	-3.94
COc1ccc2c(c1OC)C(=O)O[C@@H]2[C@H]1c2cc3c(cc2CCN1C)OCO3	1.04
